Data as given in PubChem BioAssay (NCI).
The panel holds about 83,000 compounds, 20% with a hit somewhere; the sample as a whole holds those more often.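 A percent growth of 40 corresponds to 60% growth inhibition; 0 means no net growth; -100 means all cells died. Active threshold: below 10.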 Unmarked numbers belong to inactive results. The source made the active and inactive calls.

Tested on: HL-60(TB) leukemia
Experiment: NCI-60 one-dose screen, 48 h (100 = growth as untreated, 0 = no growth, -100 = all killed)
Conditions: 10 µM unless noted

| Structure (SMILES) | growth |
| --- | --- |
| c1cn2cc(-c3ccc4cn[nH]c4c3)nc(Nc3ccc(N4CCOCC4)cc3)c2n1 | 71.1% |
| O=C(Nc1nc(-c2ccc(Br)cc2)cs1)c1cc(-c2ccc(Br)cc2)nc2ccc(Cl)cc12 | 96.6% |
| Cc1cc(N2CCOCC2)nc(NCc2cc(Nc3ccnc4cc(Cl)ccc34)ccc2F)n1 | -54.2% (active) |
| CO[C@H](C(=O)[C@@H](O)[C@@H](C)O)[C@@H]1Cc2cc3cc(O[C@H]4C[C@@H](O[C@H]5C[C@@H](O)[C@H](O)C(C)O5)[C@H](O)C(C)O4)c(C)c(O)c3c(O)c2C(=O)[C@H]1O[C@H]1C[C@@H](O[C@H]2C[C@@H](O[C@H]3C[C@@H](OC)[C@H](O)C(C)O3)[C@@H](O)C(C)O2)C(O)(O)C(C)O1 (stereo not given in full) | 26.8% |
| CCN1C(=O)N(CC)C2Nn3c(s/c(=C\c4ccc([N+](=O)[O-])cc4)c3=O)=NC21 (stereo not given) | 87% |
| CCn1cc(C(=O)O)c(=O)c2cnc(N3CCCC3)nc21 | 75.9% |
| C=C(C)[C@@H]1CC[C@]2(C(N)=O)CC[C@]3(C)[C@H](CC[C@@H]4[C@@]5(C)C/C(=C/c6ccco6)C(=O)C(C)(C)[C@@H]5CC[C@]43C)[C@@H]12 | 93.2% |
| COc1ccc2c(OCc3nnc4ccc(-c5ccccc5)nn34)ccnc2c1 | 106% [2.5 µM] |
| CC12CCC(CC1)C(C)(C)O2 | 103% |
| Cc1ccc2cnc(N)c(C#Cc3cncc(C(=O)Nc4ccc(CN5CCN(C)CC5)c(C(F)(F)F)c4)c3)c2c1 | -59.7% (active) |
